In PubChem BioAssay (EPA / NIEHS):
Inconclusive results are not listed. More than one record can exist for a structure, and the calls need not agree. The source made the active and inactive calls. The calls were made as follows: active = hit-call score of the fitted dose curve at least 0.9, where 1 is the maximum; inconclusive = response in the unintended direction; inactive = score below 0.9.

Experiment: TOX21_p53_BLA_p3_viability: Viability Assessment in the Tox21 HCT-116 p53 Agonism Beta-lactamase Assay, Phase 3 (AID 2283593);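 also: cells exposed to compound for 16 h before reading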
Description: TOX21_p53_BLA_p3 is a cell-based, single-readout assay that uses HCT116, a human intestinal cell line, […] in a 1536-well plate.TOX21_p53_BLA_p3_viability is an assay readout measuring cellular ATP content and detected with CellTiter-Glo Luciferase-coupled ATP quantitation.TOX21_p53_BLA_p3_viability used a type of viability reporter where loss-of-signal activity can be used to understand changes in the cell viability. Furthermore, this assay endpoint can be referred to as a secondary readout, because this assay has produced multiple assay endpoints where this one serves a viability function. To generalize the intended target to other relatable targets, this assay endpoint is annotated to the cell cycle intended target family, where the subfamily is cytotoxicity.
Thawing Method: Place 14 mL of pre-warmed thaw medium into a 15 mL of conical tub. Remove the vial of cells to be thawed from liquid nitrogen and thaw rapidly by placing at 37C in a water bath with gentle agitation for 1-2 minutes. Decontaminate the vial by wiping with 70% ethanol before opening in a biological safety cabinet. Transfer the vial contents drop-wise into 14 mL of thaw medium in a sterile 15-mL conical tub. Centrifuge cells at 900 rpm for 4 minutes and resuspend in thaw medium. Transfer contents to the T75 tissue culture flask containing Thaw Medium and place flask in a humidified 37C/5% CO2 incubator. Switch to growth medium at first passage.Propagation Method: Aspirate medium, rinse once in DPBS, add 0.25% Trypsin/EDTA and swirl to coat the cell evenly. Add an equal volume of Growth Medium to inactivate Trypsin after 2-3 minutes incubation at 37C. Centrifuge cells at 900 rpm for 4 minutes and resuspend in growth medium. Cell should be passage or fed at least twice a week.Assay Protocol: Harvest cells from culture in growth medium and resuspend in assay medium. 2.2 Dispense 4000 cells/5 uL/well into 1536-well black/clear bottom plates using a Multidrop dispenser. After the cells were incubated at 37C for 5 hours, 23 nL of compounds dissolved in DMSO were transferred to the assay plate by a PinTool resulting in a 217-fold dilution. Incubate the plates for 16 hours at 37C, 5% CO2. Add 1 uL of 6X LiveBLAzer FRET B/G (CCF4-AM) Substrate Mixture to each well using a BioRAPTR dispenser and incubate the plates at room temperature for 2 hours. Measure fluorescence intensity at 460 and 530 nm emission and 405 nm excitation by an Envision detector. Data is expressed as the ratio of 460nm/530nm emissions. Add 4 uL of Cell-titer Glo to each well using BioRAPTR and incubate the plates at room temperature for […]. For cell viability readout that measures cytotoxicity, 4 ul/well of CellTiter-Glo reagent was added into the assay plates using a Flying Reagent Dispenser. After 30 min incubation at room temperature, the luminescence intensity in the plates was measured using a ViewLux plate reader.

| Structure (SMILES) | outcome | AC50 |
| --- | --- | --- |
| CCSC(=O)N1CCCCCC1 | inactive |  |
| CC(C)N1C(=O)N(c2ccccc2)CSC1=NC(C)(C)C | inactive |  |
| C=C(C)CN(CC)c1c([N+](=O)[O-])cc(C(F)(F)F)cc1[N+](=O)[O-] | inactive |  |
| Cc1ccc(N=CN(C)C=Nc2ccc(C)cc2C)c(C)c1 | inactive |  |
| CCOc1nc(C(Cl)(Cl)Cl)ns1 | inactive |  |
| COC(=O)N(C(=O)N1CO[C@@]2(C(=O)OC)Cc3cc(Cl)ccc3C2=N1)c1ccc(OC(F)(F)F)cc1 | inactive |  |
| CCCN(CC)CC1COC2(CCC(C(C)(C)C)CC2)O1 (stereo not given) | inactive |  |
| O=C(Nc1ccccc1-c1ccc(Cl)cc1)c1cccnc1Cl | inactive |  |
| CCCCC(C#N)(Cn1cncn1)c1ccc(Cl)cc1 (stereo not given) | inactive |  |
| COc1cc(OC)nc(NC(=O)NS(=O)(=O)c2ncccc2OCC(F)(F)F)n1 | inactive |  |
| N#Cc1c[nH]cc1-c1cccc2c1OC(F)(F)O2 | inactive |  |
| Clc1cccc(C(Cl)(Cl)Cl)n1 | inactive |  |
| CNC(=O)Oc1cccc2ccccc12 | inactive |  |
| COCC(=O)N(c1c(C)cccc1C)C(C)C(=O)OC (stereo not given) | inactive |  |
| CC1(C)CCC(=Cc2ccc(Cl)cc2)C1(O)Cn1cncn1 (stereo not given) | inactive |  |
| COc1ccc(-c2ccccc2)cc1NNC(=O)OC(C)C | inactive |  |
| CC1(C)C(C=C(Cl)Cl)C1C(=O)OC(C#N)c1cccc(Oc2ccccc2)c1 (stereo not given) | inactive |  |
| COP(=S)(OC)SCn1nnc2ccccc2c1=O | inactive |  |
| Nc1c(Cl)c(Cl)nc(C(=O)O)c1Cl | inactive |  |
| OC(c1ccc(Cl)cc1)(c1ccc(Cl)cc1)C(Cl)(Cl)Cl |  | 38.8 µM (active) |

| Structure (SMILES) | outcome | AC50 |
| --- | --- | --- |
| COC(=O)NS(=O)(=O)c1ccc(N)cc1 | inactive |  |
| CC(C)(C)C(=O)C(Oc1ccc(Cl)cc1)n1cncn1 (stereo not given) | inactive |  |
| Cc1c(COC(=O)[C@@H]2[C@H](/C=C(\Cl)C(F)(F)F)C2(C)C)cccc1-c1ccccc1 | inactive | 25.8 µM (active) |
| CCCCC(O)(Cn1cncn1)c1ccc(Cl)cc1Cl (stereo not given) | inactive |  |
| CC1(C)CON(Cc2ccccc2Cl)C1=O | inactive |  |
| Cn1c(-c2ccccc2)cc(-c2ccccc2)[n+]1C | inactive |  |
| CC(C)NC(=O)N1CC(=O)N(c2cc(Cl)cc(Cl)c2)C1=O | inactive |  |
| N#CN=C1SCCN1Cc1ccc(Cl)nc1 | inactive |  |
| O=C1C2CC=CCC2C(=O)N1SC(Cl)(Cl)Cl (stereo not given) | inactive |  |
| CCOP(=O)(OCC)Oc1nc(Cl)c(Cl)cc1Cl | inactive |  |
| Nc1c(Cl)c(F)nc(OCC(=O)O)c1Cl | inactive |  |
| CCOC(=O)C(C)OC(=O)c1cc(Oc2ccc(C(F)(F)F)cc2Cl)ccc1[N+](=O)[O-] (stereo not given) | inactive |  |
| COP(=S)(OC)Oc1ccc([N+](=O)[O-])c(C)c1 | inactive |  |
| CC(C)Oc1cccc(NC(=O)c2ccccc2C(F)(F)F)c1 | inactive |  |
| CS(=O)(=O)c1ccc(C(=O)C2C(=O)CCCC2=O)c([N+](=O)[O-])c1 | inactive |  |
| CC(C)N1C(=O)c2ccccc2NS1(=O)=O | inactive |  |
| O=c1n(Cl)c(=O)n(Cl)c(=O)n1Cl | inactive |  |
| CO/N=C(/C1=NOCCO1)c1ccccc1Oc1ncnc(Oc2ccccc2Cl)c1F | inactive |  |
| CC1(C)C(C(=O)OC(C#N)c2cccc(Oc3ccccc3)c2)C1(C)C (stereo not given) | inactive |  |
